In the library only some 3.5% were active in any assay of this set; here they are far more common.
FBW7 activator – human FBW7 E3 ligase activation, primary screen. Q969H0. normalized activity (activation), % at 26.1 µM. 0.13% of 650,000 active. AlphaScreen FBW7–phospho-cyclin E peptide binding, activator screen; in the data active = normalized activity above about 1.9%;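 also: purified mutant Fbw7 with reduced substrate affinity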
MITF primary – blocks human microphthalmia-associated transcription factor. O75030. AlphaScreen MITF homodimerization, bead proximity signal. inhibition, % at 2.6 µM. 0.91% of 650,000 active. AID 1259374; in the data active = inhibition above about 50%;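 also: 0% = vehicle wells with protein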
TEAD-YAP inh – TEAD-YAP interaction inhibition. HEK-TIYL cells, TEAD-Gal4/YAP UAS-luciferase luminescence. inhibition, % at 9.12 µM. 1.4% of 640,000 active. AID 1259422; in the data active = inhibition above about 32%;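 also: 0% = median of test compound wells and 100% = reference inhibitor wells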
GPR151 activ – activators of human GPR151; PathHunter beta-arrestin GPR151 cells, luminescence; AID 1508602; activation, % at 11.2 µM; Q8TDV0; 1% of 650,000 active; in the data active = activation above about 4.9%;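 also: 0% = median of compound wells and 100% = cells with positive control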
Target sequence (Q8TDV0 whole entry, looked up): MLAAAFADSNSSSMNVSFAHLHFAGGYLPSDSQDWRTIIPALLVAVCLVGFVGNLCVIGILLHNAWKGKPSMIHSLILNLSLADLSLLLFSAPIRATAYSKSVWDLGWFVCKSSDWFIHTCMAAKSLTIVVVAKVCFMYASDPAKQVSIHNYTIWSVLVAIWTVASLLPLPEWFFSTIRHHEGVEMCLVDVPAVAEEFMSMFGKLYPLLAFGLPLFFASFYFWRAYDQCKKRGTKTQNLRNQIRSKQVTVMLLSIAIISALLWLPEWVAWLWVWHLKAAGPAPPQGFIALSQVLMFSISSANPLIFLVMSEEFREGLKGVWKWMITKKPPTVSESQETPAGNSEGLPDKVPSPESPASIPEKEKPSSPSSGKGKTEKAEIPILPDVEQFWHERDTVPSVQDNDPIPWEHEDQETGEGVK
Active calls of the source: *.

For CC(=O)C1=C(C)N(Cc2ccccc2)C(=O)N[C@@H]1c1ccc(Br)cc1 the results were FBW7 activator -0.1, MITF primary 0.3 and GPR151 activ -0.2.
`COc1ccc(-c2nc(C(N)=O)c3[nH]c(=O)n(-c4ccc(Cl)cc4)c3n2)cc1O` gave FBW7 activator -0.2, MITF primary 5.9, TEAD-YAP inh 51.5* and GPR151 activ 0.3.
`CC1=NN(c2ccccc2)C(=O)/C1=C/c1ccc(N2CCCC2)o1` gave FBW7 activator -0.1, MITF primary 9.4, TEAD-YAP inh 66.1* and GPR151 activ 3.7.
Screening COc1ccccc1N1CCN(C(=O)c2cc(Br)cc(Br)c2)CC1 returned FBW7 activator 0.4, MITF primary 14.8, TEAD-YAP inh 58.4* and GPR151 activ 0.5.
`COc1ccc(CCNC(=O)c2sc3ncn(CC(=O)N4CCCC(C)C4)c(=O)c3c2C)cc1OC` (stereo unspecified) gave FBW7 activator -0.1, MITF primary -6.8, TEAD-YAP inh -14.9 and GPR151 activ -1.3.
Fc1ccc(-c2cc(NC3CC3)nc(-c3ccccn3)n2)cc1 was read as FBW7 activator -0.7, MITF primary -2.8, TEAD-YAP inh 90.0* and GPR151 activ -2.6.
COc1ccc(C[C@@H](N)c2nc3ccc(-c4cn[nH]c4)cc3c(=O)[nH]2)cc1 was read as FBW7 activator -0.3, MITF primary 24.2, TEAD-YAP inh 52.6* and GPR151 activ 0.3.
`CC(=O)Nc1nc(-c2nc3ccccc3s2)cs1` gave FBW7 activator 0.3, MITF primary 2.8, TEAD-YAP inh 38.1* and GPR151 activ -5.5.
`COCCOC(=O)C1=C(C)NC2=C(C(=O)CC(c3ccc(OC)c(OC)c3)C2)C1c1cccc(C)c1` (stereo unspecified) gave FBW7 activator 0.0, MITF primary 4.4, TEAD-YAP inh 43.2* and GPR151 activ 1.2.
Screening C=CCOC(=O)c1[nH]c2c(c1C)C(=O)CC(c1ccco1)C2 (stereo unspecified) returned FBW7 activator -0.3, MITF primary 12.4, TEAD-YAP inh 50.8* and GPR151 activ 0.2.
O=C(N/C(=C\c1ccc(OCc2ccccc2)cc1)C(=O)N1CC2CC(C1)c1cccc(=O)n1C2)c1ccc(F)cc1 (stereo unspecified) was read as FBW7 activator -0.1, MITF primary -5.2, TEAD-YAP inh 26.9 and GPR151 activ -0.6.
For O=C(O)c1n[nH]c2c1CCCC2 the results were FBW7 activator -0.1, MITF primary 5.0, TEAD-YAP inh -8.1 and GPR151 activ -0.8.
`COc1ccc(CCNc2nc(Nc3nccc4ccccc34)nc3c2ncn3C2CCCCC2)cc1` gave FBW7 activator 0.2, MITF primary 3.6, TEAD-YAP inh 33.4* and GPR151 activ -1.0.
Screening Cc1ccc2nc(-c3ccccc3Br)cn2c1 returned FBW7 activator 0.1, MITF primary -7.6, TEAD-YAP inh 72.6* and GPR151 activ -6.2.
For CNC(=O)c1ccc2c(c1)N=C(C)c1c(C)ccc(C)c1S2 the results were FBW7 activator 1.1, MITF primary 19.8, TEAD-YAP inh 48.0* and GPR151 activ 1.0.
Screening Cc1cc(C(=O)N(Cc2cccn2C)C2CC2)c(C)o1 returned FBW7 activator 0.1, MITF primary -2.7, TEAD-YAP inh -9.2 and GPR151 activ -0.1.
COC(=O)c1ccc(NC(=O)C2CC(=O)N(CCc3ccc(OC)cc3)C(=Nc3ccc(F)cc3)S2)cc1 (stereo unspecified) was read as FBW7 activator 0.0, MITF primary -2.9, TEAD-YAP inh 9.0 and GPR151 activ -0.2.
For Cc1ccc(S(=O)(=O)N(CC(=O)N2CCOCC2)c2cc(Cl)cc(Cl)c2)cc1 the results were FBW7 activator -0.1, MITF primary -22.4, TEAD-YAP inh 4.8 and GPR151 activ 0.5.
CSc1nc(C)c(C(=O)Nc2ccccc2C)c(-c2ccc(Cl)cc2)c1C#N was read as FBW7 activator -0.4, MITF primary 2.5, TEAD-YAP inh -5.9 and GPR151 activ -1.2.
For O=C(O)c1cccc(-c2cnn3c(N4CCC[C@H]4CO)ccnc23)c1 the results were FBW7 activator -0.2, MITF primary 18.4, TEAD-YAP inh 100.8* and GPR151 activ -5.6.
`Cc1c(C(=O)Nc2ccc3oc(-c4ccncc4)nc3c2)cccc1[N+](=O)[O-]` gave FBW7 activator 0.2, MITF primary 10.7, TEAD-YAP inh 0.7 and GPR151 activ -1.6.
`O=C(Nc1cccc(F)c1)NC1(C(=O)NCCCN2CCOCC2)CCCCC1` gave FBW7 activator 0.6, MITF primary 15.7, TEAD-YAP inh -6.3 and GPR151 activ 0.8.
For NS(=O)(=O)c1ccc(NNC(=O)/C=C/c2cccs2)cc1 the results were FBW7 activator 0.1, MITF primary 4.3, TEAD-YAP inh 4.3 and GPR151 activ 1.1.
Screening CN(C)c1ccc(NC2CC(=O)N(c3ccc(F)cc3)C2=O)cc1 (stereo unspecified) returned FBW7 activator 0.0, MITF primary 1.4, TEAD-YAP inh -5.5 and GPR151 activ 0.1.
`O=S(=O)(Cc1ccccc1)NCC1CCCN(Cc2cccnc2)C1` (stereo unspecified) gave FBW7 activator 0.0, MITF primary 15.6, TEAD-YAP inh 0.4 and GPR151 activ 0.8.
`O=C(Nc1ccccc1C(=O)N/N=C/c1ccncc1)c1ccccc1` gave FBW7 activator -0.1, MITF primary -2.6, TEAD-YAP inh 41.3* and GPR151 activ -2.5.
`O=C1CCCN1c1ccc(S(=O)(=O)Oc2cccc([N+](=O)[O-])c2)cc1` gave FBW7 activator -0.1, MITF primary -1.8, TEAD-YAP inh 52.0* and GPR151 activ -0.8.
`COC(=O)c1cc(NC(C)=O)c(Cl)c(NC(C)=O)c1` gave FBW7 activator 0.1, MITF primary 26.2, TEAD-YAP inh 4.2 and GPR151 activ -1.3.
Screening Fc1ccc(-c2[nH]c(-c3ccc(-c4nc(-c5ccccc5)c(-c5ccc(F)cc5)[nH]4)cc3)nc2-c2ccccc2)cc1 returned FBW7 activator -0.1, MITF primary -0.9, TEAD-YAP inh -7.8 and GPR151 activ -2.1.
Screening COC(=O)c1ccc2c(c1)C1C=CCC1C(c1ccc(C(=O)O)cc1)N2 (stereo unspecified) returned FBW7 activator -0.9, MITF primary 69.6*, TEAD-YAP inh 7.3 and GPR151 activ -0.8.
For CC(=O)N/C(=C\c1ccccc1)C(=O)Nc1ccc(Cl)cc1 the results were FBW7 activator 0.0, MITF primary -0.3, TEAD-YAP inh 1.7 and GPR151 activ 0.7.
`CCCC1=NN2C(=N)/C(=C/c3ccc(-c4ccc(C(=O)O)cc4)o3)C(=O)N=C2S1` gave FBW7 activator 0.1, MITF primary -3.0, TEAD-YAP inh -3.1 and GPR151 activ 1.0.
Screening c1cc(Nc2nc(NCCN3CCOCC3)c3ncn(-c4ccsc4)c3n2)ncn1 returned FBW7 activator 0.2, MITF primary 10.6, TEAD-YAP inh 37.0* and GPR151 activ -0.1.
For COc1ccccc1-n1c(SCC(=O)Nc2nc(C)cs2)nnc1-c1ccccn1 the results were FBW7 activator -0.4, MITF primary -3.5, TEAD-YAP inh 22.9 and GPR151 activ -0.5.
`Cc1cc(C)c(S(=O)(=O)N2CCC(C(=O)NCCO)CC2)c(C)c1` gave FBW7 activator 1.0, MITF primary 25.2, TEAD-YAP inh 15.1 and GPR151 activ -1.4.
Screening O=S(=O)(Nc1cccc2cn[nH]c12)c1ccc(F)cc1 returned FBW7 activator -0.2, MITF primary -20.8, TEAD-YAP inh 3.7 and GPR151 activ -1.1.
Screening CSc1ccccc1C(=O)Nc1sc2c(c1C#N)CCN(C(C)=O)C2 returned FBW7 activator 0.0, MITF primary -8.0, TEAD-YAP inh 45.9* and GPR151 activ -2.2.
